We go through 38 compounds from PubChem BioAssay (NCI).

Compounds without any hit were thinned out: in the full panel of roughly 83,000, 20% have a hit.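 Negative percent growth values reflect cell death: -40 means 40% of the cells present at the start died, and -100 means all died.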 Unmarked numbers belong to inactive results. The source made the active and inactive calls. The calls were made as follows: active = growth percent below 10; inactive = the rest.

One assay has as its system OVCAR-5 ovarian. Kind of assay: NCI-60 one-dose screen, 48 h (100 = growth as untreated, 0 = no growth, -100 = all killed). Particulars: 10 µM unless noted.
Turning to `C=CCn1c(C)nc2cc(Nc3nc(N4CCCC4)nc4ccccc34)ccc21`, the growth was 123%.

Turning to `Cc1ccc(/C=C/c2c(C(=O)/C=C/c3ccc(Cl)cc3)c(C)nc3ccccc23)cc1`, the growth is -33.4% (active).

As for `COc1cc(/C=C/C(=O)c2cccc(-n3cc(-c4ccccc4)[nH]c3=O)c2)ccc1O`, the growth was 61.3%.

Turning to `C=CCOC1=CC(=O)c2ccccc2C1=O`, the growth is 110%.

Take `Cn1cc(-c2csc(-c3ccccc3)n2)c2cccnc21`: the growth is -44.2% [100 µM] (active).

As to `c1ccc(-c2nc([P+](c3ccccc3)(c3ccccc3)c3ccccc3)c(N3CCOCC3)o2)cc1`, the growth was 11.1%.

In the case of `O=C(COc1ccc(/C=C2\Oc3ccccc3C2=O)cc1)Nc1nc2c(s1)CCCC2`, the growth was 61.7%.

On to `COc1ccc(C2c3ccc4ccccc4c3Oc3nc(C)[nH]c(=O)c32)cc1` (configuration not stated), for which the growth is 114%.

Consider `CN(C)c1ccc(-c2ccc3[nH]c(=O)nc(-c4ccccc4)c3c2)cn1`, for which the growth is 65.9%.

In the case of `O=C1/C(=C\c2c[nH]c3ccccc23)c2ccccc2N1c1c(Cl)cccc1Cl`, the growth is -35.9% (active).

Take `Cc1cc(/C=C\c2ccc3ccccc3[n+]2C)c(O)c2ncccc12`: the growth was 23.9%.

`O=C1N=c2cc3c(cc2=C/C1=C/c1sc(=S)n(CCc2ccc(O)cc2)c1O)OCCO3`: the growth is 64%.

With `N#Cc1nc(C#N)c(Sc2ccccc2)c(Sc2ccccc2)c1Sc1ccccc1`, the growth is -71.3% (active).

Regarding `Cc1cc(NCCCCNc2ccnc3cc(Cl)ccc23)nc(Nc2ccc(C(=O)N3CCCC3)cc2)n1`, the growth was 108%.

In the case of `CC(C)CCC[C@@H](C)[C@H]1CC[C@H]2[C@@H](Nc3ccc(O)cc3)CCC[C@]12C`, the growth is 114%.

Consider `O=C(c1ccccc1)c1c(/C=C/c2ccc(Cl)cc2)nc2ccccc2c1/C=C/c1cccs1`, for which the growth was 98.1%.

With `CC(=O)n1c(-c2ccc(Cl)cc2)nc2c(c1=O)C(c1ccc(Cl)cc1)c1sc3c(Cl)cccc3c1O2` (configuration not stated), the growth is -3.95% (active).

Consider `CN1CCN(CCCOc2ccc3nc(Nc4ccc(F)c(F)c4)ccc3c2)CC1`, for which the growth is 41%.

Regarding `CS(=O)c1cccc(-c2ccc3nc(N)n(-c4ccc(C(F)(F)F)cc4)c(=O)c3c2)c1` (configuration not stated), the growth is 100%.

Regarding `COc1ccc2[nH]c(O)c(/C=c3/cc4c(c(-c5ccc(F)c(OC)c5)n3)=Nc3ccccc3-4)c2c1`, the growth was 93.9%.

`CC(=O)C(C)Cc1cc2c(cc1C)C(C)(C)CCC2(C)C` (configuration not stated): the growth was 98.6%.

`COc1cc(/C=C2\C(=O)ON=C2C)cc(OC)c1OC`: the growth is 99.3%.

As to `CCCCn1c(=O)c2c(nc3n2CCCN3CCc2ccc(OCC(=O)NCCN(CC)CC)cc2)n(CCCC)c1=O`, the growth is 94%.

Consider `COc1cc2c(cc1-c1c(C)noc1C)ncc1nc(C3CCC(F)(F)CC3)n(C3CCC(OC(F)F)CC3)c12` (configuration not stated), for which the growth was 76.2%.

Consider `CCN(CCNc1ccc(C)c2sc3ccccc3c(=O)c12)CC(C)(C)O`, for which the growth is 79.4%.

Regarding `CCCCCCCCCCCCCCCCCCOc1ccccc1CC(=O)OCCC[N+](C)(C)C`, the growth is 46.9%.

Consider `COc1ccc(C(=NN=C(N)N)c2ccc(OC)cc2)cc1`, for which the growth was 69.1%.

Take `CC1(c2ccccc2)NC(=O)N(NC(=O)CSc2nc(-c3cccs3)nc3ccccc23)C1=O` (configuration not stated): the growth was 76.7%.

With `CCN(CC)Cc1cccc(C(=O)OC)c1`, the growth is 94.1%.

Regarding `CCCCc1ccc(Nc2ccc(Nc3ccc(CCCC)cc3S(=O)(=O)O)c3c2C(=O)c2ccccc2C3=O)c(S(=O)(=O)O)c1`, the growth was 97.8%.

As for `O=C(Nc1ccc(Cl)cc1)Nc1ccc(Cl)c(C(F)(F)F)c1`, the growth was 1.37% (active).

Take `COc1cc(/C=N/Nc2ncc(-c3cc4cc5c(cc4o3)OCO5)s2)cc(OC)c1OC`: the growth was 98.2%.

As to `COc1ccc(-c2nc3c(N)c(CO)c(C)nc3o2)cc1`, the growth was 85.1%.

Take `c1ccc(Nc2nc(-c3ccccn3)cs2)nc1`: the growth was 53%.

Regarding `Cc1ccc(S(=O)(=O)Oc2cc(OS(=O)(=O)c3ccc(C)cc3)cc(OS(=O)(=O)c3ccc(C)cc3)c2)cc1`, the growth was 105%.

For the compound `COc1ccc(NC(=O)c2nc(-c3cc(OC)c(OC)c(OC)c3)n(-c3cccc4ccccc34)n2)cc1OC`, the growth was 56.1%.

Consider `COc1ccc(C2C(c3nn[nH]n3)=C(N)Oc3c2ccc2ccccc32)cc1` (configuration not stated), for which the growth is 104%.

The test system of the next assay is OVCAR-4 ovarian. Described as above. Particulars: 10 µM unless noted.
`C=CCn1c(C)nc2cc(Nc3nc(N4CCCC4)nc4ccccc34)ccc21`: the growth was 91.3%.

Take `Cc1ccc(/C=C/c2c(C(=O)/C=C/c3ccc(Cl)cc3)c(C)nc3ccccc23)cc1`: the growth is 6.64% (active).

In the case of `COc1cc(/C=C/C(=O)c2cccc(-n3cc(-c4ccccc4)[nH]c3=O)c2)ccc1O`, the growth is 49.1%.

In the case of `Cn1cc(-c2csc(-c3ccccc3)n2)c2cccnc21`, the growth was -19.4% [100 µM] (active).

As to `c1ccc(-c2nc([P+](c3ccccc3)(c3ccccc3)c3ccccc3)c(N3CCOCC3)o2)cc1`, the growth was 11.4%.

With `O=C(COc1ccc(/C=C2\Oc3ccccc3C2=O)cc1)Nc1nc2c(s1)CCCC2`, the growth is 75.6%.

Turning to `COc1ccc(C2c3ccc4ccccc4c3Oc3nc(C)[nH]c(=O)c32)cc1` (configuration not stated), the growth was 113%.

On to `CN(C)c1ccc(-c2ccc3[nH]c(=O)nc(-c4ccccc4)c3c2)cn1`, for which the growth is 70.4%.

Turning to `O=C1/C(=C\c2c[nH]c3ccccc23)c2ccccc2N1c1c(Cl)cccc1Cl`, the growth is 25%.

Regarding `Cc1cc(/C=C\c2ccc3ccccc3[n+]2C)c(O)c2ncccc12`, the growth is 7.86% (active).

Consider `O=C1N=c2cc3c(cc2=C/C1=C/c1sc(=S)n(CCc2ccc(O)cc2)c1O)OCCO3`, for which the growth is 80.9%.

As to `N#Cc1nc(C#N)c(Sc2ccccc2)c(Sc2ccccc2)c1Sc1ccccc1`, the growth is -11.9% (active).

For the compound `Cc1cc(NCCCCNc2ccnc3cc(Cl)ccc23)nc(Nc2ccc(C(=O)N3CCCC3)cc2)n1`, the growth was 48.4%.

For the compound `CC(C)CCC[C@@H](C)[C@H]1CC[C@H]2[C@@H](Nc3ccc(O)cc3)CCC[C@]12C`, the growth was -73.1% (active).

On to `O=C(c1ccccc1)c1c(/C=C/c2ccc(Cl)cc2)nc2ccccc2c1/C=C/c1cccs1`, for which the growth was 96.3%.

Consider `CC(=O)n1c(-c2ccc(Cl)cc2)nc2c(c1=O)C(c1ccc(Cl)cc1)c1sc3c(Cl)cccc3c1O2` (configuration not stated), for which the growth was 17.3%.

As to `CN1CCN(CCCOc2ccc3nc(Nc4ccc(F)c(F)c4)ccc3c2)CC1`, the growth was 51.2%.

`CS(=O)c1cccc(-c2ccc3nc(N)n(-c4ccc(C(F)(F)F)cc4)c(=O)c3c2)c1` (configuration not stated): the growth was 100%.

With `COc1ccc2[nH]c(O)c(/C=c3/cc4c(c(-c5ccc(F)c(OC)c5)n3)=Nc3ccccc3-4)c2c1`, the growth was 6.42% (active).

As for `CC(=O)C(C)Cc1cc2c(cc1C)C(C)(C)CCC2(C)C` (configuration not stated), the growth was 104%.

On to `COc1cc(/C=C2\C(=O)ON=C2C)cc(OC)c1OC`, for which the growth is 104%.

On to `CCCCn1c(=O)c2c(nc3n2CCCN3CCc2ccc(OCC(=O)NCCN(CC)CC)cc2)n(CCCC)c1=O`, for which the growth is 52.3%.

As for `COc1cc2c(cc1-c1c(C)noc1C)ncc1nc(C3CCC(F)(F)CC3)n(C3CCC(OC(F)F)CC3)c12` (configuration not stated), the growth is 50.5%.

Consider `CCN(CCNc1ccc(C)c2sc3ccccc3c(=O)c12)CC(C)(C)O`, for which the growth was 95.7%.

With `CCCCCCCCCCCCCCCCCCOc1ccccc1CC(=O)OCCC[N+](C)(C)C`, the growth is 35%.

With `Cc1c(C(=O)N[C@@H](Cc2ccccc2)C(=O)C(=O)NCCc2ccccc2)[nH]c2ccccc2c1=O`, the growth is 94%.

As for `CC1(c2ccccc2)NC(=O)N(NC(=O)CSc2nc(-c3cccs3)nc3ccccc23)C1=O` (configuration not stated), the growth is 106%.

On to `CCN(CC)Cc1cccc(C(=O)OC)c1`, for which the growth was 101%.

Take `CCCCc1ccc(Nc2ccc(Nc3ccc(CCCC)cc3S(=O)(=O)O)c3c2C(=O)c2ccccc2C3=O)c(S(=O)(=O)O)c1`: the growth was 99.9%.

Consider `O=C(Nc1ccc(Cl)cc1)Nc1ccc(Cl)c(C(F)(F)F)c1`, for which the growth was 30.6%.

Consider `COc1cc(/C=N/Nc2ncc(-c3cc4cc5c(cc4o3)OCO5)s2)cc(OC)c1OC`, for which the growth was 68.7%.

In the case of `COc1ccc(-c2nc3c(N)c(CO)c(C)nc3o2)cc1`, the growth was 104%.

Consider `Cc1ccc(S(=O)(=O)Oc2cc(OS(=O)(=O)c3ccc(C)cc3)cc(OS(=O)(=O)c3ccc(C)cc3)c2)cc1`, for which the growth was 93.2%.

Consider `COc1ccc(NC(=O)c2nc(-c3cc(OC)c(OC)c(OC)c3)n(-c3cccc4ccccc34)n2)cc1OC`, for which the growth is 45.5%.

On to `COc1ccc(C2C(c3nn[nH]n3)=C(N)Oc3c2ccc2ccccc32)cc1` (configuration not stated), for which the growth is 83.7%.
